# Screening data: PubChem BioAssay, National Center for Advancing Translational Sciences (NCATS)
# Lamin A splicing = changes lamin A minigene splicing in HeLa cells; HeLa LMNA splicing GFP/RFP minigene ratio, 48 h; 200,000 compounds, 0.01% hits; Potency, µM (doses to about 46.1 µM), actives largely listed as inhibitors; active = well fitted inhibition curve with a large enough effect in the signal ratio, with a control signal flat, not every such curve was filed as active; inconclusive = small, poorly fitted or top-dose-only effect, or effect the other way, or a change in a side signal; the % refers to the signal ratio
#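 S3 HeLa stable clones carrying a lamin A-EGFP splicing minigene plus DsRed2 were seeded at 600 cells/well in Opti-MEM with 2% FBS, pin-dosed and incubated 48 h at 37°C. Acumen cytometry (488 nm) gave the GFP/RFP total-intensity ratio.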
# HPGD block = inhibitors of human 15-hydroxyprostaglandin dehydrogenase (HPGD); P15428; purified HPGD, NADH fluorescence kinetic, PGE2 substrate; Potency, µM, hits mostly inhibitors; 150,000 compounds, 4.3% hits; AID 894
# Target sequence (P15428 whole entry, looked up): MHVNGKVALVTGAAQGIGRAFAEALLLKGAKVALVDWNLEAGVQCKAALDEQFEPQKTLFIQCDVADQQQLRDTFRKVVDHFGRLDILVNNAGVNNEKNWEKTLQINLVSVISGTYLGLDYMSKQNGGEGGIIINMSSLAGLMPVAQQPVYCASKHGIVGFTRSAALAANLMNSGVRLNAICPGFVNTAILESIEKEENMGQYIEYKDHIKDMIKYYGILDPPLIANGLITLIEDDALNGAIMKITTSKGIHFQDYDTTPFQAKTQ
#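 NADH formation kinetics: reaction with 30 uM PGE2 and 1 mM NAD+ (final), 20 nM enzyme, Tris-HCl pH 8 with Tween 20, after 15 min compound preincubation at room temperature. Fluorescence change, last versus first of five reads.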
# ALDH1A1 block = inhibitors of human aldehyde dehydrogenase 1A1; Purified ALDH1A1, NADH fluorescence, propionaldehyde substrate; P00352; 220,000 compounds, 7.3% hits; Potency, µM (series often up to 75.3 µM), hits mostly inhibitors
# JMJD2E inh = blocks human JMJD2E demethylase activity; JMJD2E catalytic domain, FDH-coupled NADH fluorescence (FDH is formaldehyde dehydrogenase); B2RXH2; 230,000 compounds, 1.6% hits; Potency, µM (titrated, usually from 57.1 µM), actives largely listed as inhibitors; also: nearly all actives have a fitted effect of over 50% in size
# Target sequence (B2RXH2 1-337 limits assumed): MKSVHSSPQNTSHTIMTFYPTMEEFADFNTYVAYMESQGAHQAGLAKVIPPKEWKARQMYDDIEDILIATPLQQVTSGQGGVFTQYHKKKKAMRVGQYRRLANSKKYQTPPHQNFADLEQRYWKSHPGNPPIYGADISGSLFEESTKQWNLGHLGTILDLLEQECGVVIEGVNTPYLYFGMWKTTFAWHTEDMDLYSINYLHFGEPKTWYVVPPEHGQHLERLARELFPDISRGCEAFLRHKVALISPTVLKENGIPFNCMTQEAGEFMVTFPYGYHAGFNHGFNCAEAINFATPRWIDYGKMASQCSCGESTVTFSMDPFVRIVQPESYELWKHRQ
# HttQ103 aggreg = inhibitors of mutant huntingtin aggregate formation in PC12 cells; 220,000 compounds, 1.1% hits; Potency, µM (doses to about 46.1 µM), most hits filed as inhibitors; PC12 HttQ103-GFP aggregates, Acumen cytometry, 40 h; active = well fitted curve in the direction sought with a large enough effect; inconclusive = small, poorly fitted or top-dose-only effect, or another doubt; inactive = no such curve, though single readings can be large; an effect the other way counts as inactive or inconclusive; also: nearly all actives have a fitted effect of over 60% in size
#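 Steps: seed 1500 PC12 HTTQ103-GFP cells/well; add tebufenozide, 100 nM final; add compound titration; add ATPLite reagent; quantify GFP aggregates by laser scanning cytometry.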
# HTT ATP protect = Huntington cell model cytoprotection by ATP luminescence | Potency, µM (highest dose often 56.4 µM), usual class: activators | PC12 HTT-Q103 induced, cytoprotection, ATP luminescence, 40 h | 230,000 compounds, 0.14% hits | AID 1471; active = well fitted curve in the direction sought with a large enough effect; inconclusive = small, poorly fitted or top-dose-only effect, or another doubt; inactive = no such curve, though single readings can be large; an effect the other way counts as inactive or inconclusive; also: nearly all actives have a fitted effect of over 45% in size
#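 ATP quantification (ATPlite) reports survival of PC12 cells in which tebufenozide, 100 nM final, switches on Htt exon 1 with 103 glutamines linked to GFP; compounds are titrated.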
# Hits are given with their value; . = inactive; ? = inconclusive; / = no result shown; [ ] = dose if it differs, or a comment. Shown are actives, neighbours in structure and some others; about 9.2% of the full set was active somewhere. Unless noted, calls follow the shape of the dose curve; as a rule, active = well fitted inhibition curve with a large enough effect (not every such curve was filed as active); inconclusive = small, poorly fitted or top-dose-only effect, or another doubt; inactive = no such curve, though single readings can be large or run the other way.
SMILES,Lamin A splicing,HPGD block,ALDH1A1 block,JMJD2E inh,HttQ103 aggreg,HTT ATP protect
CN(C)S(=O)(=O)c1cccc2c1C(=O)c1ccccc1C2=O,.,.,?,.,.,/
C/C(=N\NC(=O)COc1ccc(C(C)(C)C)cc1)c1cc2ccccc2o1,?,?,.,.,.,.[0.074 µM]
CCOC(=O)c1sc(=S)n(C)c1NC(=O)c1ccccc1C,.,10µM,10µM,.,.,.[10 µM]
CCCCn1c(CN(C)Cc2ccccc2)nc2c1c(=O)n(C)c(=O)n2C,?,.,.,.,20µM,.[10 µM]
COC(=O)C1=C(C)N(CCc2ccccc2)C(=O)C1(NS(=O)(=O)c1ccc(NC(C)=O)cc1)C(F)(F)F (stereo unspecified),.,.,20µM,.,.,.
CC(=O)c1cccc(NC(=O)C2CC(=O)N(c3cccc(C)c3C)C2)c1 (stereo unspecified),.,.,5µM,.,.,.
C=CCn1c(-c2ccc(OC)cc2)csc1=Nc1c(C)n(C)n(-c2ccccc2)c1=O,?,.,.,.,0.79µM,?
Cc1ccccc1NC(=O)c1cc(C(=O)c2cc(Cl)ccc2O)cn(-c2ccccc2C)c1=O,?,10µM,.,.,16µM,.[10 µM]
COc1ccc(-c2c(C)nn(-c3ccccc3)c2N)cc1,.,20µM,.,.,.[1.84 µM],.
Nc1nnc(CCc2ccccc2)s1,.,.,.,.,.,.
O=C(CSc1nc2[nH]ncc2c(=O)n1-c1ccccc1Br)NCc1ccco1,.,.,12.6µM,.,.,.
O=C1OC(c2ccc(O)c(-c3ccccc3)c2)(c2ccc(O)c(-c3ccccc3)c2)c2c(Cl)c(Cl)c(Cl)c(Cl)c21,/,.,.[13.5 µM],/,/,.[10 µM]
Cc1ccc(N2CC(C(=O)Nc3ccc(S(=O)(=O)Nc4nccs4)cc3)CC2=O)cc1 (stereo unspecified),/,/,20µM,.,.,.
Nc1nc2c(c(=O)[nH]1)N[C@H](CCNc1ccc(C(=O)O)cc1)CN2,/,.,.[13.5 µM],/,/,.[10 µM]
COc1ccc(NC(=O)/C(Cl)=C(/Cl)S(=O)Cc2ccc(Cl)cc2)cn1 (stereo unspecified),?,/,0.35µM,.,4.5µM,.
COc1ccc(S(=O)(=O)N2CCCCCC2)cc1,.,.,.,.,?,.
S=c1[nH]nc(-c2cccnc2)n1/N=C/c1ccc(Br)s1,.,16µM,?,.,.,.[10 µM]
O=C1S/C(=C/c2ccc(N3CCOCC3)o2)C(=O)N1Cc1c(F)cccc1Cl,.,.,0.13µM,.,?,.
Cc1cccc(N2CCN(C(=O)Cn3sc4nc(C)cc(C)c4c3=O)CC2C)c1 (stereo unspecified),.,3.2µM,3.5µM,?,.,.
CC1CC(C)CN(S(=O)(=O)c2ccc(NC(=S)NC(=O)c3ccccc3)cc2)C1 (stereo unspecified),.,.,.,.,.,.[10 µM]
CCc1cccc(NC(=O)CSC2=NS(=O)(=O)c3ccccc32)c1,.,22µM,?,.,.,.
Cc1noc(C)c1CSc1ccccc1C(=O)Nc1nccs1,?,.,19µM,.,.,.
Cc1cc(-n2c(C)nc3ccccc3c2=O)ccc1NC(=O)C(F)(F)F,.,/,/,/,/,/
COc1ccc(NC(=O)CSc2nc3c(c(-c4cccs4)c2C#N)CN(C)CC3)cc1OC,.,.,14.1µM,.,.,.
O=C(NCc1cccc(F)c1)c1ccc2nc(CCc3ccccc3)oc2c1,.,/,/,/,/,/
SMILES,Lamin A splicing,HPGD block,ALDH1A1 block,JMJD2E inh,HttQ103 aggreg,HTT ATP protect
O=C(Nc1ccc2ccccc2c1)c1cnccn1,.,.,.,.,.,.[0.074 µM]
CCC1=C2CC[C@H]3C(=O)N(CC(=O)OC)C(=O)[C@H]3[C@H]2[C@@]2(C)C(=O)N(CC3CC3)C(=O)N2C1=O,/,.,.,.,/,.
COc1cc(/C=N/OCC(=O)NC2CCCCC2)ccc1OCc1ccccc1,?,.,22.4µM,.,.,/
CCOCCCNC(=S)Nc1ccc2nc3n(c(=O)c2c1)CCCCC3,.[9.22 µM],/,.,?,.,.
CNCC[C@H](Oc1ccccc1C)c1ccccc1,/,/,/,/,/,.[1.9 µM]
COc1ccc(Cl)cc1NS(=O)(=O)c1ccc(OC)c(OC)c1,.,.,13µM,.,.,.[10 µM]
Cc1cc(O)cc(O)c1C(=O)OC1(C)C(=O)C=C2C=C(/C=C/CO)OC=C2C1=O (stereo unspecified),/,.,22µM,.,/,.
CCn1c(C)c(C(C)=O)c(N2CCN(C(c3ccccc3)c3ccccc3)CC2)nc1=S,/,/,14.1µM,.,.,.
COc1cc(/C=C/C(=O)O)ccc1OCc1ccccc1C#N,.,.,?,.,.,/
CC1(C)Cc2nc3sc4c(=O)n(CC(=O)NCc5ccco5)cnc4c3cc2CO1,.,?,22µM,?,.,.[0.074 µM]
Cc1cc(C)n(CCc2nc3c4ccccc4n(CC#N)c(=O)n3n2)n1,.,.,11.2µM,.,.,.
CCn1c(SCC(=O)N2CCCCC2)nc(O)cc1=O,.,0.28µM,.,.,.,.
O=C(N/N=C1\CC2CC=CC12)c1ccc(COc2ccccc2)cc1 (stereo unspecified),?,22.4µM,.,.,.,.[10 µM]
CCOC(=O)CCCN,/,.,.[13.5 µM],/,/,.[10 µM]
CCC/C=C(\CCC)C(NS(=O)(=O)c1ccccc1)c1ccc(C(F)(F)F)cc1 (stereo unspecified),/,.,.,.,/,.
CN(C)Cc1ccccc1-c1cncnc1NCc1cccnc1,.,.,.,.,/,.
Cc1cccc(C(=O)NC2=NC(c3ccc(Cl)cc3)CC(=O)N2)c1 (stereo unspecified),.,/,/,/,/,/
Cc1ccc(-n2c3nc(=O)[nH]c(=O)c-3cc3cc([N+](=O)[O-])ccc32)cc1C,?,31.6µM,.,.,.,.[10 µM]
Cc1ccc(-c2nn(CCC(=O)NCC3CCCO3)c(=O)c3ccccc23)cc1 (stereo unspecified),.,.,?,.,.,.
Cc1ccc(NC(=O)CC2SC3=NCCN3C2=O)cc1 (stereo unspecified),.,.,3.5µM,.,.,.[1.9 µM]
COc1ccc(OC)c(NC=C2C(=O)OC3(CCCCC3)OC2=O)c1,.,?,0.089µM,?,.,.
COCCNC(=O)CSCc1c(F)cccc1Cl,.,22.4µM,.,.,.,.[0.074 µM]
Fc1ccc(Nc2nc(-c3ccncc3)cs2)cc1,?,/,.,.,.,?
c1ccc(-n2nnnc2OCCOc2nnnn2-c2ccccc2)cc1,.,.,2.51µM,.,.,.
CN(C)c1ccc(-c2cccc(C3CC=CC4C3C(=O)N(Cc3ccccc3)C4c3ccc(C(F)(F)F)cc3)c2)cc1 (stereo unspecified),/,/,/,?,.[9.22 µM],.[10 µM]
SMILES,Lamin A splicing,HPGD block,ALDH1A1 block,JMJD2E inh,HttQ103 aggreg,HTT ATP protect
O=C1S/C(=C\c2ccc(N3CCOCC3)o2)C(=O)N1Cc1c(F)cccc1Cl,?,?,0.13µM,.,.,.
O=C1CN(C(=O)COC(=O)c2ccc[n+]([O-])c2)c2ccccc2N1,.,/,.,.,.,.[10 µM]
CC(O)CC(C)O (stereo unspecified),/,.,.,/,/,.
CC1(C)CC(=O)C=C(Nc2ccc(F)cc2F)C1,.,.,?,.,.,.
CCN(CC)S(=O)(=O)c1ccc(N=NC2=C(O)CCCC2=O)cc1,.,/,?,.,.,.[10 µM]
COc1ccccc1CC(=O)N1CCN(c2ccc([N+](=O)[O-])cc2)CC1,?,/,?,.,.[9.22 µM],.[10 µM]
COC(=O)CCn1c(C)cc(C(=O)COc2ccccc2C(N)=O)c1C,.,/,.,.,?,.
O=C(O)c1ccc(NC(CSCc2ccccc2F)C(=O)O)c([N+](=O)[O-])c1 (stereo unspecified),.,.,7.9µM,.,.,/
